Reference: ChEMBL document CHEMBL1157539, “Thousands of chemical starting points for antimalarial lead identification” (Nature, 2010)

What follows are compounds tested on Plasmodium falciparum (assay: GSK_TCMDC: Inhibition of Plasmodium falciparum Dd2 in whole red blood cells, using parasite LDH activity as an index of growth. Test compounds present at 2uM).
Type: functional

| Compound | Inhibition |
| --- | --- |
| Br.CCC(CCON1C(N)=NC(N)=NC1(C)C)c1ccc(Cl)cc1 (stereo not given) | 95% |
| COc1ccc(CNC2CCN(C)CC2)cc1-c1ccc(S(=O)(=O)NCc2ccccc2)c(C)c1.O=C(O)C(F)(F)F | 98% |
| CC(Cc1ccc(NS(=O)(=O)c2ccc(CC(C)NCCc3cccc(Cl)c3)cc2)cc1)NCCc1cccc(Cl)c1 (stereo not given) | 38% |
| COc1cc(NC(=O)c2ccc(-c3ccc(C(C)=O)cc3)s2)ccc1OCCN1CCCC1 | 63% |
| COc1ccc2[nH]c(C)cc(=NN=Cc3ccc(Cl)cc3)c2c1 | 100% |
| CCOC(=O)c1ccc(Nc2cc(Nc3ccc(C(=O)OCC)cc3)nc(C)n2)cc1 | 33% |
| O=C(O)C(F)(F)F.O=S(=O)(NC1CCN(c2ccnc3ccccc23)C1)c1ccc(OC(F)(F)F)cc1 (stereo not given) | 0% |
| COc1cc(NC(=O)CCCN2CCN(c3cccc(Cl)c3Cl)CC2)ccc1N1CCN(C(C)C)CC1.Cl | 59% |
| COc1ccc2c(c1)OC(C)(C)CC2=NOS(=O)(=O)c1ccc(C)cc1 | 12% |
| Cc1cccc2nc(-c3ccc(-c4ccc(CN5CCN(c6ccncc6)CC5)cc4)cc3)[nH]c12.O=C(O)C(F)(F)F | 100% |
| O=C(C=Cc1ccc(Cl)c(Cl)c1)NCCCCCN1CCC(CCNC(=O)C(c2ccccc2)c2ccccc2)CC1 | 43% |
| Cc1[nH]c2ccc(C#N)cc2c(=O)c1Br | 61% |
| Nc1cccc(CNCc2ccc(-c3ccc(-c4nc5cc(F)ccc5[nH]4)s3)cc2)c1.O=C(O)C(F)(F)F | 93% |
| CCN(CCCN1CCCCC1)c1cc(C)nc(Nc2cc(C)ccc2C)n1.O=C(O)C(F)(F)F | 42% |
| CCCCCCNC(=O)C1Cc2c([nH]c3ccc(Br)cc23)C2(CCN(CCc3ccccc3)CC2)N1 (stereo not given) | 94% |
| CC1CN(Cc2ccc(-c3cccc(-c4nc5cc(F)ccc5[nH]4)c3)cc2)CC(C)O1.O=C(O)C(F)(F)F (stereo not given) | 20% |
| CC[C@H](NC(=O)c1c(N)c(-c2sccc2Cl)nc2ccccc12)c1ccccc1 | 92% |
| O=C(O)C(F)(F)F.Oc1ccc(CCNc2nc(NCc3ccccc3-c3cccc(Cl)c3)nc(N3CCNCC3)n2)cc1 | 11% |
| Cc1c(Oc2ccc(-n3ccnc3)cc2)ncnc1N1CCC2(CC1)CNCc1ccccc12.O=C(O)C(F)(F)F | 58% |
| Cl.O=C(C=Cc1cccc(F)c1)NC1CCC(CCN2CCc3ccc(-c4cnccn4)cc3CC2)CC1 (stereo not given) | 67% |

| Compound | Inhibition |
| --- | --- |
| c1cc2[nH]c(CCc3nc4cc(C5=NC6CCCCC6N5)ccc4[nH]3)nc2cc1C1=NC2CCCCC2N1 (stereo not given) | 96% |
| CCOC(=O)c1cn(CC)c2cc(F)c(OC3CC4CCC3(C)C4(C)C)cc2c1=O (stereo not given) | 70% |
| COc1ccc(C(=O)N[C@@H](CC(C)C)C(=O)NC2CC[C@@H](C)N(C(=O)Nc3ccc(Cl)cc3)CC2=O)cc1OCCN1CCOCC1 (stereo not given in full) | 91% |
| Cc1cccc2nc(-c3ccc(-c4cccc(CN5CC(C)OC(C)C5)c4)s3)[nH]c12.O=C(O)C(F)(F)F (stereo not given) | 79% |
| N#Cc1ccc(-c2nc(CO)c(C(=O)NCCCCN3CCC(c4ccc5c(c4OCC(N)=O)CCCC5)CC3)s2)cc1 | 0% |
| CC(CN(C)C)C(=O)Nc1cccc(-c2ccc(-c3nc4ccccc4[nH]3)s2)c1 (stereo not given) | 47% |
| N=C(N)NC(=O)Nc1ccc(Cl)c(Cl)c1 | 13% |
| COc1ccc(CNCCc2cccs2)cc1-c1ccc(S(=O)(=O)NCCN2CCCC2)s1.O=C(O)C(F)(F)F | 21% |
| CCNc1cc(C(=O)N[C@@H](Cc2ccccc2)[C@H](O)CNCCc2ccccc2)cc(N2CCCCS2(=O)=O)c1.Cl | 91% |
| O=C(c1cc(C(=O)Nc2ccc(F)cc2)c(=O)n(-c2ccc(F)cc2)c1)c1cc(Cl)ccc1O | 98% |
| Fc1cccc(Nc2nc(NCCc3ccc(Cl)cc3)nc(Nc3cccc(F)c3)n2)c1 | 30% |
| Cc1c(C)n(C2CCCCC2)c2ncnc(OC3CCN(CC(=O)NC4CC4)CC3)c12 | 72% |
| CN1CCN(CCCCCCNc2c3ccccc3nc3ccccc23)CC1.Cl | 0% |
| Cl.Oc1ccc(C2CNCCc3c2cc(O)c(OCc2ccccc2)c3Cl)cc1 (stereo not given) | 8% |
| CN1CCC(NCc2ccc(-c3cccc(-c4nc5ccccc5[nH]4)c3)cc2)CC1.O=C(O)C(F)(F)F | 96% |
| COc1ccc(N2CCN(CCc3ccc(NC(=O)c4ccc([N+](=O)[O-])cc4)cc3)CC2)c(OC)c1 | 0% |
| COc1ccc(-n2ccnc2SCC(=O)Nc2cccc(C(F)(F)F)c2)c(OC)c1 | 88% |
| COc1cc(C(=O)N2N=C(c3c(-c4ccccc4)c4cc(Br)ccc4[nH]c3=O)CC2c2cccc([N+](=O)[O-])c2)cc(OC)c1OC (stereo not given) | 95% |
| COc1ccccc1C1CCN(C2CCC(NC(=O)/C=C/c3cccc(Cl)c3)CC2)CC1 (stereo not given) | 20% |
| Cc1ccc(C(=O)Nc2cc(C(F)(F)F)cc(C(F)(F)F)c2)cc1[N+](=O)[O-] | 61% |
